Results on 38 compounds are retold here after PubChem BioAssay (NCATS).

In test [1] the target is Rap guanine nucleotide exchange factor 3 (Homo sapiens) (UniProt O95398). Nature of the test: Confirmatory qHTS for antagonist of cAMP-regulated guanine nucleotide exchange factor 3 (EPAC1) (AID 1645880). Note: nearly all actives have a fitted effect of over 55% in size. Note: potency is the fitted concentration of half-maximal effect. Summed up: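 Released BODIPY-GDP fluoresces less than Rap1-bound BODIPY-GDP; the signal is followed at 480/540 nm at 5-min intervals over 30 min, after 5 min at room temperature. Reactions contain 100 nM EPAC1, 250 nM RAP1B-BODIPY-GDP and 50 uM GDP; results are normalized to ATA and DMSO.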

Test [2] shares this target. Nature of the test: Confirmatory qHTS for agonist of cAMP-regulated guanine nucleotide exchange factor 3 (EPAC1) (AID 1645881).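 Note: EPAC1 catalysed release of BODIPY-GDP from Rap1B seen as fluorescence loss; 100% = effect of cAMP agonist control; nearly all actives have a fitted effect of over 75% in size.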 In general terms: qHTS replaces the single test concentration by a dilution series.
Test [3] concerns the target Rap guanine nucleotide exchange factor 4 (Homo sapiens) (UniProt Q8WZA2). Nature of the test: Confirmatory qHTS for agonist of cAMP-regulated guanine nucleotide exchange factor 4 (EPAC2) (AID 1645884).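 Note: nucleotide exchange releases bodipy-GDP from Rap1 and this lowers its fluorescence; % is set by controls: 0 for no effect and ±100 for the full control effect; nearly all actives have a fitted effect of over 65% in size.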
For test [4] the target is unchanged. Nature of the test: Confirmatory qHTS for antagonist of cAMP-regulated guanine nucleotide exchange factor 4 (EPAC2) (AID 1645885). For activity change, negative = inhibition: % is set by controls: 0 for no effect and ±100 for the full control effect. Note: nearly all actives have a fitted effect of over 25% in size. Note: potency is the fitted concentration of half-maximal effect.
The target of test [5] is Rap guanine nucleotide exchange factor 3 (Homo sapiens) (UniProt O95398). Nature of the test: Counterscreen qHTS for antagonist of cAMP-regulated guanine nucleotide exchange factor 3 (EPAC1) (AID 1645888). Note: % of control where 0% means no effect. Summed up: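 Measured: fluorescence of BODIPY-GDP bound to Rap1B, which falls as exchange proceeds. Conditions include 50 uM competing GDP, 5 and 30 min reads, and a later cAMP challenge for antagonist detection.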
(A counterscreen serves to expose hits that act by an unwanted route or on another target.)

SMILES strings stand for the structures. Results filed as inconclusive are left out. Unmarked numbers belong to inactive results. Activity calls are given as the source filed them. Calls come from the whole dose curve; as a rule, active = well fitted curve in the direction sought with a large enough effect; inconclusive = small, poorly fitted or top-dose-only effect, or another doubt; inactive = no such curve, though single readings can be large; an effect the other way counts as inactive or inconclusive.

Sequence of Rap guanine nucleotide exchange factor 4 (Homo sapiens) (Q8WZA2 whole entry, looked up): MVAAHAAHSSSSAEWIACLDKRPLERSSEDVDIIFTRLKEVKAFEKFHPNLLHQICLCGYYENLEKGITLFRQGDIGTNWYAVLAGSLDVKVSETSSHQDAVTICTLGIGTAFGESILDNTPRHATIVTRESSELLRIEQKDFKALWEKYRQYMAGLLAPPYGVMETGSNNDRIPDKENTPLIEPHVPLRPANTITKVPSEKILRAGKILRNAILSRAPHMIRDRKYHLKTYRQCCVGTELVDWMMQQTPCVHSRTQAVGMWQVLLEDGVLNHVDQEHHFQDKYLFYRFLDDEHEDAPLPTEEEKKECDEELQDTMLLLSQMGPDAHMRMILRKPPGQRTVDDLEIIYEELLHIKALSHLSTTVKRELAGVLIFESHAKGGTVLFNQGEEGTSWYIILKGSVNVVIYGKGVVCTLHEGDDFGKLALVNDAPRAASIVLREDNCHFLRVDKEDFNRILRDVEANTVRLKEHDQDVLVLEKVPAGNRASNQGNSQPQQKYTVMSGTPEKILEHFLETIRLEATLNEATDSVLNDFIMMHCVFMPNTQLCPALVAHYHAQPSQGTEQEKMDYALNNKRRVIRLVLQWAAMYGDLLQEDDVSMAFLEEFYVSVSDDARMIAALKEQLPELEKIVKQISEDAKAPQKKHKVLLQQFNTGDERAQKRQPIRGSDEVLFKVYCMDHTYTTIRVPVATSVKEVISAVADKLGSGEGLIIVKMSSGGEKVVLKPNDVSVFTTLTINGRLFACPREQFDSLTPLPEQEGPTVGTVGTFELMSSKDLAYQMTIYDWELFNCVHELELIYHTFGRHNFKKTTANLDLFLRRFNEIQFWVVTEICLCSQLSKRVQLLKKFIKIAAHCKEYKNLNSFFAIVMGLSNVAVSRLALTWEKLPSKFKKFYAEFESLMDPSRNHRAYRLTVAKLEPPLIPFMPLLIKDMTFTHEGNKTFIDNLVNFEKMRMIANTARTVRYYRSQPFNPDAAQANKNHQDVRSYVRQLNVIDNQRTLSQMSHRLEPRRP
Sequence of Rap guanine nucleotide exchange factor 3 (Homo sapiens) (O95398 whole entry, looked up): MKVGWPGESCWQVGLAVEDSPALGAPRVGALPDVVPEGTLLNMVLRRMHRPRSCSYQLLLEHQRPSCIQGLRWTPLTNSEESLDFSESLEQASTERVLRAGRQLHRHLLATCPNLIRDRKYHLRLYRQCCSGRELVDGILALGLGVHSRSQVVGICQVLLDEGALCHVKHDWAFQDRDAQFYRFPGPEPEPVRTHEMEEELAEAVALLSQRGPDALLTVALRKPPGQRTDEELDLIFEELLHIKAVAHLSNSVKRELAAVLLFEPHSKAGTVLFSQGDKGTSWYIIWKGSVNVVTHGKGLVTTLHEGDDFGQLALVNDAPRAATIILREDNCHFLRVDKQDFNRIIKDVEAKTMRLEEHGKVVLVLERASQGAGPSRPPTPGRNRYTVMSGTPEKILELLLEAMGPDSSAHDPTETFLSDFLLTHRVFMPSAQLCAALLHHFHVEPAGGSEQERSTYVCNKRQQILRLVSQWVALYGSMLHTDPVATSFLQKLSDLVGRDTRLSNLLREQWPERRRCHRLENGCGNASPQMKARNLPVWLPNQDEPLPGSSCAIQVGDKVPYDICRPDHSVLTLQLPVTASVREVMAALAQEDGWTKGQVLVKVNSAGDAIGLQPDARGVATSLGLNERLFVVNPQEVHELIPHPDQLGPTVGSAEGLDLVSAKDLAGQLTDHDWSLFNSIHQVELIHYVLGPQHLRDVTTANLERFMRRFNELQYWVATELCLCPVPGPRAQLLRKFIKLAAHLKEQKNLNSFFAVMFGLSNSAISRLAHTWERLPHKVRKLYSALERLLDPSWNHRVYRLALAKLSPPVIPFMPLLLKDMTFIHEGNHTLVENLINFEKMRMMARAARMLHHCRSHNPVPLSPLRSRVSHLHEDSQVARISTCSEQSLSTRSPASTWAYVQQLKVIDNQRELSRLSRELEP

On to `O=C(O)CCn1cc(/C=C2\NC(=S)N(c3ccccc3)C2=O)c(-c2ccc(Br)cc2)n1`, for which the Potency result in test [1], in test [2], in test [3], in test [4] and in test [5] was “inactive” throughout.

As to `NNc1nc2c(Cl)c(Cl)ccc2s1`, the Potency result in test [1], in test [2] and in test [4] was “inactive” each time. In addition, the activation in test [3] is 7.89% [at 17.1 µM, percent relative to cAMP agonist control]. Also, the activity change, negative = inhibition in test [5] is 3.53% [at 30.8 µM].

Regarding `COc1cc2c(C#N)c(N3CCCC3)nc(N)c2c(N)n1`, the Potency in test [1] was 37.9 µM (active). For the same compound, the Potency result in test [2], in test [3], in test [4] and in test [5] was “inactive” throughout.

In the case of `Cc1ccc(N(Cc2cccs2)C(=O)c2ccccc2Cl)cc1`, the Potency entry in test [1], in test [2], in test [3], in test [4] and in test [5] was “inactive” each time.

On to `COc1ccccc1Nc1nc(N)nc(CN2CCC(C)CC2)n1`, for which the Potency entry in test [1], in test [2], in test [3], in test [4] and in test [5] was “inactive” throughout.

In the case of `CCOC(=O)Cc1nn(Cc2ccccc2)c(=O)c2ccccc12`, the Potency entry in test [1], in test [2], in test [3], in test [4] and in test [5] was “inactive” in each case.

Take `CCOc1ccc(NC(=O)CN(C)C(=O)c2cc(C3CC3)nn2-c2ccccc2)cc1OCC`: the Potency result in test [1], in test [2], in test [3], in test [4] and in test [5] was “inactive” throughout.

Turning to `CC1CCc2[nH]c3ccc(C(=O)N(C)CC(=O)Nc4ccccc4Br)cc3c2C1` (stereo not given), the Potency result in test [1], in test [2], in test [3], in test [4] and in test [5] was “inactive” in each case.

In the case of `COc1ccc(NC(=O)C2=NN(c3ccccc3)C(=O)CC2)cn1`, the Potency entry in test [1], in test [2], in test [3], in test [4] and in test [5] was “inactive” in each case.

As to `O=c1oc(-c2ccccc2NS(=O)(=O)c2ccccc2)nc2ccccc12`, the Potency entry in test [1], in test [2] and in test [4] was “inactive” each time. Besides, in test [3], the activation was 2.35% [at 17.1 µM, percent relative to cAMP agonist control]. Also, the activity change, negative = inhibition in test [5] is 2.74% [at 30.8 µM].

For the compound `Clc1ccc2nc(C3CCCCC3)c(CC3CCCCC3)n2c1`, the Potency entry in test [1], in test [2] and in test [4] was “inactive” each time. For the same compound, the activation in test [3] is -3.07% [at 17.1 µM, percent relative to cAMP agonist control]. For the same compound, the activity change, negative = inhibition in test [5] was -0.327% [at 30.8 µM].

As for `Cc1cccc(N=C2NC(=O)/C(=C/C=C/c3ccco3)S2)c1C`, the Potency in test [1] was 9.53 µM (active). Further, the Potency entry in test [2], in test [3], in test [4] and in test [5] was “inactive” each time.

For `Cc1ccc(C(NC(=O)C(C)C)c2cc([N+](=O)[O-])c3cccnc3c2O)cc1` (stereo not given), the Potency in test [1] is 35.5 µM (active). For the same compound, the Potency result in test [2] and in test [4] was “inactive” each time. Also, the activation in test [3] was 0.958% [at 17.1 µM, percent relative to cAMP agonist control]. In addition, the activity change, negative = inhibition in test [5] is -17.2% [at 30.8 µM].

`Clc1cccc(Cl)c1C1Nc2cccc3cccc(c23)N1`: the Potency entry in test [1], in test [2], in test [3], in test [4] and in test [5] was “inactive” each time.

As to `CN(C(=O)c1cc(-c2ccccc2)on1)C1CCCCC1`, the Potency entry in test [1], in test [2] and in test [4] was “inactive” throughout. Further, in test [3], the activation is 6.82% [at 17.1 µM, percent relative to cAMP agonist control]. Further, the activity change, negative = inhibition in test [5] is 29.1% [at 30.8 µM].

For `CCCOC(=O)c1c(-c2ccccc2)c(-c2ccccc2)nn(C)c1=O`, the Potency entry in test [1], in test [2], in test [3], in test [4] and in test [5] was “inactive” each time.

Consider `O=C1NC(=Nc2ccccc2Cl)S/C1=C\c1cc([N+](=O)[O-])ccc1O`, for which the Potency in test [1] is 53.6 µM (active); in test [4] it was 26.9 µM (active). Also, the Potency entry in test [2], in test [3] and in test [5] was “inactive” throughout.

As to `COc1ccc(C(=O)NCC2(c3ccccc3)CCCC2)c(OC)c1`, the Potency result in test [1], in test [2] and in test [4] was “inactive” throughout. Moreover, the activation in test [3] is -2.19% [at 17.1 µM, percent relative to cAMP agonist control]. Further, the activity change, negative = inhibition in test [5] is -13.7% [at 30.8 µM].

As to `O=C(c1ccccc1)N1CCN(CCc2ccccn2)CC1`, the Potency entry in test [1], in test [2], in test [3] and in test [5] was “inactive” throughout. Moreover, the outcome in test [4] is “inactive [at 12.7 µM]”.

As for `CCCCCCNC(=O)c1cc(-c2ccco2)nc2ccccc12`, the Potency in test [1] was 22.4 µM (active). Besides, the Potency entry in test [2] and in test [4] was “inactive” each time. In addition, in test [3], the activation was 3.51% [at 17.1 µM, percent relative to cAMP agonist control]. In test [5], the activity change, negative = inhibition was -13.3% [at 30.8 µM].

In the case of `COc1ccc(CCNC(=O)CSc2nc3nc(C)c(Cc4ccc(C)cc4)c(C)n3n2)cc1OC`, the Potency entry in test [1], in test [2], in test [3], in test [4] and in test [5] was “inactive” throughout.

Turning to `Cc1cccc(C(=O)Nc2cccc(C(=O)OCc3cc(=O)n4c5c(sc4n3)CCCC5)c2)c1`, the Potency entry in test [1], in test [2], in test [3], in test [4] and in test [5] was “inactive” in each case.

As to `Cc1ccc(S(=O)(=O)N(C)C)cc1NC(=O)CSc1nc2ncc(Cl)cc2[nH]1`, the Potency entry in test [1], in test [2], in test [3] and in test [5] was “inactive” in each case. For the same compound, the outcome in test [4] was “inactive [at 12.7 µM]”.

With `Cc1ccc(NC(=O)c2ccc(Cl)cc2Cl)c(C(=O)c2ccccc2)c1`, the Potency entry in test [1], in test [2], in test [3] and in test [5] was “inactive” in each case. Further, in test [4], the outcome is “inactive [at 12.7 µM]”.

As to `CN1C(=O)Cc2cc(S(=O)(=O)N3CCN(c4ccccc4F)CC3)ccc21`, the Potency result in test [1], in test [2], in test [3], in test [4] and in test [5] was “inactive” throughout.

In the case of `COc1cc(C)cc(C(=O)C=Cc2ccccc2)c1O`, the Potency entry in test [1], in test [2] and in test [4] was “inactive” each time. For the same compound, the activation in test [3] was 3.76% [at 17.1 µM, percent relative to cAMP agonist control]. In test [5], the activity change, negative = inhibition is 12.7% [at 30.8 µM].

Consider `CCCN1C(=O)c2ccccc2NC1c1ccc(OC)cc1OC` (stereo not given), for which the Potency result in test [1], in test [2], in test [3], in test [4] and in test [5] was “inactive” each time.

For `CCCCn1c(CN2CCOCC2)nc2c1c(=O)n(C)c(=O)n2C`, the Potency entry in test [1], in test [2], in test [3], in test [4] and in test [5] was “inactive” throughout.

For the compound `CC(=NNC(=O)c1ccccc1N)c1ccccc1O`, in test [1], the Potency was 2.51 µM (active). Moreover, the Potency entry in test [2] and in test [4] was “inactive” in each case. In test [3], the activation was 0.484% [at 17.1 µM, percent relative to cAMP agonist control]. The activity change, negative = inhibition in test [5] is -1.34% [at 30.8 µM].

On to `Fc1cc(F)c(F)c(SCn2cc(Br)cn2)c1F`, for which the Potency result in test [1], in test [2] and in test [4] was “inactive” throughout. For the same compound, in test [3], the activation was 5.6% [at 17.1 µM, percent relative to cAMP agonist control]. Further, in test [5], the activity change, negative = inhibition is -7.43% [at 30.8 µM].

In the case of `COc1ccc(-c2n[nH]c3c2C(c2ccc(Cl)cc2Cl)NC3=O)cc1` (stereo not given), the Potency entry in test [1], in test [2], in test [3], in test [4] and in test [5] was “inactive” each time.

On to `COc1cccc(CNC(=O)CCC(=O)N2CC(C)Sc3ccccc32)c1` (stereo not given), for which the Potency result in test [1], in test [2], in test [3], in test [4] and in test [5] was “inactive” in each case.

For `Cc1ccc(NC(=O)Cn2nc(C)c3nn(-c4ccc(Cl)cc4)c(C)c3c2=O)cc1F`, the Potency result in test [1], in test [2], in test [3], in test [4] and in test [5] was “inactive” each time.

In the case of `CCC1CCCCN1CCCNC(=O)c1csc2c1CCCCC2` (stereo not given), the Potency entry in test [1], in test [2], in test [3], in test [4] and in test [5] was “inactive” in each case.

In the case of `Cc1cccc(NC(=O)Cn2c(O)c(N=NC(=O)c3ccncc3)c3ccccc32)c1`, the Potency entry in test [1], in test [2], in test [3], in test [4] and in test [5] was “inactive” each time.

As for `COc1ccccc1-c1ccc(Nc2cccc(C(F)(F)F)c2)nn1`, the Potency result in test [1], in test [2], in test [3], in test [4] and in test [5] was “inactive” each time.

In the case of `CCOc1cc(/C=C2\C(=N)N3N=C(S(C)(=O)=O)SC3=NC2=O)ccc1OCCOc1cccc(OC)c1`, the Potency in test [1] was 19 µM (active). For the same compound, the Potency entry in test [2], in test [3], in test [4] and in test [5] was “inactive” in each case.

Take `COc1ccc2oc(C(=O)N(C)CCOc3ccc(Cl)cc3)c(C)c2c1`: the Potency result in test [1], in test [2] and in test [4] was “inactive” each time. Moreover, in test [3], the activation is 7.19% [at 17.1 µM, percent relative to cAMP agonist control]. Moreover, the activity change, negative = inhibition in test [5] is -14.2% [at 30.8 µM].
